Source: PubChem BioAssay (Tox21)
Values without a mark were called inactive. Results filed as inconclusive are left out. Entries that show only a call come without a potency. Activity calls are given as the source filed them. Unless noted, calls come from the whole dose curve; as a rule, active = well fitted curve in the direction sought with a large enough effect in the repeat runs; inconclusive = weak or mixed curves; inactive = no such curve, though single readings can be large; an effect the other way counts as inactive or inconclusive.

Tests used:
[1] = qHTS assay to identify small molecule agonists of the TGF-beta/Smad signaling pathway - cell viability counter screen (AID 1346829); note: top concentration of the series differs between compounds; nearly all actives have a fitted effect of over 45% in size
Method in brief: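 SBE-bla HEK 293T cells plated overnight, compound exposure 5 hr at 37 C. Viability read in the same wells by CellTiter-Glo luminescence after 30 min at room temperature, following the beta-lactamase read.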

[2] = qHTS assay to identify small molecule agonists of the TGF-beta/Smad signaling pathway (AID 1346859; active = well fitted activation curve with a large enough effect in the signal ratio in the repeat runs, not every such curve was filed as active; the % refers to the signal ratio; note: series mostly up to about 77 µM)
Method in brief: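 Beta-lactamase reporter activity downstream of Smad binding elements was measured in stably transfected HEK 293T cells; compounds were incubated for 5 hr, substrate for 2 hr at room temperature.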

[3] = Human pregnane X receptor (PXR) small molecule agonists, qHTS cell viability counter screen (AID 1346977); note: nearly all actives have a fitted effect of over 50% in size
Method in brief: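 After a 5hr pre-incubation, PXR-Luc HepG2 cells received compounds plus positive control in DMSO and were kept 24hr at 37C. Cell viability was quantified by fluorescence from CellTiter-Fluor added for the final hour.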

[4] = Caspase-3/7 induction in HepG2 cells by small molecules, qHTS assay (AID 1346978); note: nearly all actives have a fitted effect of over 15% in size
Method in brief: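 Caspase-3/7 induction was measured by Caspase-Glo 3/7 luminescence (30 min, room temperature) after a 17 hr compound exposure of wild-type HepG2 cells seeded at 2,000 per well and pre-incubated 5 hr.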

[5] = Caspase-3/7 induction in CHO-K1 cells by small molecules, qHTS cell viability counter screen (AID 1346979); note: nearly all actives have a fitted effect of over 35% in size
Method in brief: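 Multiplexed with Caspase-Glo 3/7 in CHO-K1 cells, this counter screen added CellTiter-Fluor after 16hr of compound exposure and recorded fluorescence 1hr later.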

[6] = Caspase-3/7 induction in CHO-K1 cells by small molecules, qHTS assay (AID 1346980); note: nearly all actives have a fitted effect of over 15% in size
Method in brief: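 Luminescent Caspase-Glo 3/7 read (30min, room temperature) quantified apoptosis induction. Cells were wild-type CHO-K1, treated with compound for 17hr at 37 C and 5% CO2.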

[7] = Caspase-3/7 induction in HepG2 cells by small molecules, qHTS cell viability counter screen (AID 1346981); note: series mostly up to about 92 µM; nearly all actives have a fitted effect of over 30% in size
Method in brief: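 Multiplexed with the caspase-3/7 assay: HepG2 cells, 16 hr compound treatment, CellTiter-Fluor viability detection by fluorescence.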

[8] = biological target: Cytochrome P450 2D6 (Homo sapiens) (UniProt P10635); assay: Cytochrome P450 Family 2 Subfamily D Member 6 (CYP2D6) small molecule antagonists: luciferase reporter qHTS assay (AID 1671196); note: nearly all actives have a fitted effect of over 50% in size; note: potency is the fitted concentration of half-maximal effect
Cytochrome P450 2D6 (Homo sapiens), sequence (P10635 whole entry, looked up): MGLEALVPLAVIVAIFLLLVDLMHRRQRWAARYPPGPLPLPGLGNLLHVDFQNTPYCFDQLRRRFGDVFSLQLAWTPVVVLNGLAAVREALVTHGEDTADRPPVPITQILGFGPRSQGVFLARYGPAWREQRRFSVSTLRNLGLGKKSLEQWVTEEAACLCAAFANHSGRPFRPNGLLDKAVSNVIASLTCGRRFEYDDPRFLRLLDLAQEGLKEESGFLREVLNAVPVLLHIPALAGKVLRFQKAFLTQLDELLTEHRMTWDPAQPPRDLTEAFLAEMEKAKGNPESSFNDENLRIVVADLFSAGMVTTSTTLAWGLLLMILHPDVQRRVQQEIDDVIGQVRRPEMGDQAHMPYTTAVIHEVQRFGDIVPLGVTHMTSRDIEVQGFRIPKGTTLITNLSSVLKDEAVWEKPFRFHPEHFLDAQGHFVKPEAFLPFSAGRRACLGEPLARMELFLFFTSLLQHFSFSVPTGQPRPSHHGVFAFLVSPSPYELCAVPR
Method in brief: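 Luminescence (RLU), read 20 min after detection reagent, indicated CYP2D6 conversion of proluciferin to luciferin during a 1 h NADPH-dependent reaction at room temperature.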

[9] = biological target: Cytochrome P450 2C19 (Homo sapiens) (UniProt P33261); assay: Cytochrome P450 Family 2 Subfamily C Member 19 (CYP2C19) small molecule antagonists: luciferase reporter qHTS assay (AID 1671197); note: nearly all actives have a fitted effect of over 65% in size; note: potency is the fitted concentration of half-maximal effect
Cytochrome P450 2C19 (Homo sapiens), sequence (P33261 whole entry, looked up): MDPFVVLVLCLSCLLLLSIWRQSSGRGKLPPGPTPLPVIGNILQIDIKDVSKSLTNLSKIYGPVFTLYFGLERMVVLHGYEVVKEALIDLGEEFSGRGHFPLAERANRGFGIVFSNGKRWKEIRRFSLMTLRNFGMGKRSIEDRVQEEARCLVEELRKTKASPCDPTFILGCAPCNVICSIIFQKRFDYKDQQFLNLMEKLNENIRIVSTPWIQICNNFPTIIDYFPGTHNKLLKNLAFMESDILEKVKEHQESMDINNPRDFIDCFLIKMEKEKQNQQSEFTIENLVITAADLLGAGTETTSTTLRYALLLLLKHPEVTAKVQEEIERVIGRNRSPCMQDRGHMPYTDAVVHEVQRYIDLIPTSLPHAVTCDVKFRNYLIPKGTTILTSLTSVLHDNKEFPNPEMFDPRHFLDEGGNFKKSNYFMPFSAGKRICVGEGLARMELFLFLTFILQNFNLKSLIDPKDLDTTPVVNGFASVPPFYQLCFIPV
Method in brief: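 P450-Glo CYP2C19 system: enzyme-substrate mix with compound 10 min at room temperature, then NADPH regeneration solution, 1 h at 37C. Proluciferin-to-luciferin conversion detected by luminescence after 20 min with detection reagent; ketoconazole as positive control.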

[10] = biological target: Cytochrome P450 2C9 (Homo sapiens) (UniProt P11712); assay: Cytochrome P450 Family 2 Subfamily C Member 9 (CYP2C9) small molecule antagonists: luciferase reporter qHTS assay (AID 1671198); note: nearly all actives have a fitted effect of over 50% in size; note: potency is the fitted concentration of half-maximal effect
Cytochrome P450 2C9 (Homo sapiens), sequence (P11712 whole entry, looked up): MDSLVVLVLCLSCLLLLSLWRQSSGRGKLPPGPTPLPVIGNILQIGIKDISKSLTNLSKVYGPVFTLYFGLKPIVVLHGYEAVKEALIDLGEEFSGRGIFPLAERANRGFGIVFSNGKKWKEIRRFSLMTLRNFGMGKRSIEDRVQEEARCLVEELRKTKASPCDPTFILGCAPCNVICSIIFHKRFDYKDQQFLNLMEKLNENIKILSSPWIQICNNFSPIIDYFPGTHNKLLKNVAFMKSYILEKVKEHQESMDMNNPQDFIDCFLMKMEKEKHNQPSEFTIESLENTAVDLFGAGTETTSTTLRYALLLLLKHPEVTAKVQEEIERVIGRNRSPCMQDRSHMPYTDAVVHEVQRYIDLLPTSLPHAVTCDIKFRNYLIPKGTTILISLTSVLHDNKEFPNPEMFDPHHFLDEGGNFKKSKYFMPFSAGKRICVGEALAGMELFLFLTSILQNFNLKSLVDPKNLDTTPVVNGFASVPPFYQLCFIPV
Method in brief: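 Enzyme-substrate mix preincubated with compound 10 min at room temperature; reaction started with NADPH regeneration solution, 1 h 37C. Luminescent luciferin product read after 20 min detection reagent.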

[11] = biological target: Cytochrome P450 1A2 (Homo sapiens) (UniProt P05177); assay: Cytochrome P450 Family 1 Subfamily A Member 2 (CYP1A2) small molecule antagonists: luciferase reporter qHTS assay (AID 1671199); note: nearly all actives have a fitted effect of over 50% in size; note: potency is the fitted concentration of half-maximal effect
Cytochrome P450 1A2 (Homo sapiens), sequence (P05177 whole entry, looked up): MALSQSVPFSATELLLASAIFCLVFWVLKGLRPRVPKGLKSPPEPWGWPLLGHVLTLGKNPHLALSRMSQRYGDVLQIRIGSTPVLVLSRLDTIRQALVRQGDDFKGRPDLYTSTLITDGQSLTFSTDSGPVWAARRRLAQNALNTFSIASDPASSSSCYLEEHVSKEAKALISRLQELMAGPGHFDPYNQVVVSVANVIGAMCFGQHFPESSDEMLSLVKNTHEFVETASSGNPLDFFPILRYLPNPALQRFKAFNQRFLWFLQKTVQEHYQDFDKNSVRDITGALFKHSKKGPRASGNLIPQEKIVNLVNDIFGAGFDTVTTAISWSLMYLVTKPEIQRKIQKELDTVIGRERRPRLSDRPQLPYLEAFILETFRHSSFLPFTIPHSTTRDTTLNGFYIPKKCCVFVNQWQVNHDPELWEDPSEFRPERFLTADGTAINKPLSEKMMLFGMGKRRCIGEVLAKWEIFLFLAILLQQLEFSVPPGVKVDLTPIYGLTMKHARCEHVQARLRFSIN
Method in brief: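 CYP1A2 turnover of a luminogenic substrate was quantified after 1 h with NADPH regeneration at room temperature. Furafylline served as positive control.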

[12] = biological target: Voltage-gated inwardly rectifying potassium channel KCNH2 (Homo sapiens) (UniProt Q12809); assay: Human Ether-a-go-go-Related Gene (hERG) channel small molecule antagonists: fluorescence cell-based qHTS assay (AID 1671200)
Voltage-gated inwardly rectifying potassium channel KCNH2 (Homo sapiens), sequence (Q12809 whole entry, looked up): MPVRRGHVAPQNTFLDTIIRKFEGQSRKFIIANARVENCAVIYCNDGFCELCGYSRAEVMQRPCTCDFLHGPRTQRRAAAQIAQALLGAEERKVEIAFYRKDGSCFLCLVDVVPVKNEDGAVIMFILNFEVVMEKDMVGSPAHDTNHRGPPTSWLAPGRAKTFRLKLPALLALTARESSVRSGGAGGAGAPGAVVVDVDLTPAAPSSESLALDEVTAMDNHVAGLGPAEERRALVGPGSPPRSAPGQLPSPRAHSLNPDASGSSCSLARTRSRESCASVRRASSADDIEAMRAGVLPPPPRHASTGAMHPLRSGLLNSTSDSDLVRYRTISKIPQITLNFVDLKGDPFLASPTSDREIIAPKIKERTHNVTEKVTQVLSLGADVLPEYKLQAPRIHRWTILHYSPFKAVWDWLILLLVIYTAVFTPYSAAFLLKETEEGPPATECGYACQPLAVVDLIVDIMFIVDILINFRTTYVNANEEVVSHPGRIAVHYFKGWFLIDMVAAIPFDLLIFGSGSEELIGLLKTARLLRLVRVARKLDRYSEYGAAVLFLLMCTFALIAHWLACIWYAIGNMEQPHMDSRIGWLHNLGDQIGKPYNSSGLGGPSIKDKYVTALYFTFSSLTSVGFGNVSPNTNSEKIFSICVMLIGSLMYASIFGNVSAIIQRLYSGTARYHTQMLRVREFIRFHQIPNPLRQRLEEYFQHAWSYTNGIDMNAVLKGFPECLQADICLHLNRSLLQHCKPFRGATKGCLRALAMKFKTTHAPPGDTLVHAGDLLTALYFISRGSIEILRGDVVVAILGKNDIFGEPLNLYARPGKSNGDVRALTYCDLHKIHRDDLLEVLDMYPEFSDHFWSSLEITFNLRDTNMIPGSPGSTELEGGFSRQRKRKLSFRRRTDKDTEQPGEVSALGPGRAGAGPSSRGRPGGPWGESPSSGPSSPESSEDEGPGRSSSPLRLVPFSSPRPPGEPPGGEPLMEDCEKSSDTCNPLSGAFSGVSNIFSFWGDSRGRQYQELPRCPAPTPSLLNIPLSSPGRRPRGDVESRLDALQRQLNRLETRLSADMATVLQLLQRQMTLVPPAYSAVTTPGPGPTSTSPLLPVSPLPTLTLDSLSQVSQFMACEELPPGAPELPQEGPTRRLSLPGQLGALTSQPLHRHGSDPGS
Method in brief: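 Cell line hERG-U2OS; dye FluxOR II, 1 h RT dark; Tl+ stimulus; ex 480/em 540 nm, read each second for 2 min.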

[13] = biological target: Cytochrome P450 3A4 (Homo sapiens) (UniProt P08684); assay: Cytochrome P450 Family 3 Subfamily A Member 4 (CYP3A4) small molecule antagonists: luciferase reporter qHTS assay (AID 1671201)
Cytochrome P450 3A4 (Homo sapiens), sequence (P08684 whole entry, looked up): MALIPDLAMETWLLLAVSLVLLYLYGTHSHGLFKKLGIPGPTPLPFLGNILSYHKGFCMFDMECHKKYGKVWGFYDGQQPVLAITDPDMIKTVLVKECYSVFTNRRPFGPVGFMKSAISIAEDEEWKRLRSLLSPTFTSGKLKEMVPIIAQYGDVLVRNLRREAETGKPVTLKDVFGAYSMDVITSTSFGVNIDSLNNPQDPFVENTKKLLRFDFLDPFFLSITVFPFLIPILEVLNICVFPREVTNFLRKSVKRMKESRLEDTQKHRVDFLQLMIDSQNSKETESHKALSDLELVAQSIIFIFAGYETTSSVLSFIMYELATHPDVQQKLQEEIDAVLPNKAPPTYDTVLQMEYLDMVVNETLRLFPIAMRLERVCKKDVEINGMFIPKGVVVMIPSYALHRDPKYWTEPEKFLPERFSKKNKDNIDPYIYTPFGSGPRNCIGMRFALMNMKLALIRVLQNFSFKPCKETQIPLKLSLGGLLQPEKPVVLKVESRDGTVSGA
Method in brief: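 Room-temperature assay throughout: 10 min compound–enzyme/substrate preincubation, 1 h reaction after NADPH regeneration solution, 20 min detection. Luciferin formed from proluciferin substrate is quantified by luminescence.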

[14] = biological target: Nuclear receptor subfamily 1 group I member 2 (Homo sapiens) (UniProt O75469); assay: Human pregnane X receptor (PXR) small molecule agonists, qHTS assay (AID 1346982); note: nearly all actives have a fitted effect of over 35% in size; note: potency is the fitted concentration of half-maximal effect
Nuclear receptor subfamily 1 group I member 2 (Homo sapiens), sequence (O75469 whole entry, looked up): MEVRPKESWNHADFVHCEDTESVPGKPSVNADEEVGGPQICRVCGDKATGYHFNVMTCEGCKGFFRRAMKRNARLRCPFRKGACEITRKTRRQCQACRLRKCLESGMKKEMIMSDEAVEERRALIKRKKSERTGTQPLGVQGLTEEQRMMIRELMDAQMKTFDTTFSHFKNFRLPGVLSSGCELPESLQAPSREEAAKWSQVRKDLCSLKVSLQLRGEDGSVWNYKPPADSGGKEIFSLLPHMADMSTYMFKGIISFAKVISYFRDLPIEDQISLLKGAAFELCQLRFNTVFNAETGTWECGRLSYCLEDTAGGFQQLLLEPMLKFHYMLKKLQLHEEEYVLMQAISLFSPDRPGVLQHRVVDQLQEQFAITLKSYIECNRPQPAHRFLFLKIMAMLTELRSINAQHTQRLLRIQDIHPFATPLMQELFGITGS
Method in brief: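 We seeded PXR-Luc HepG2 cells in assay medium containing 5% charcoal-stripped FBS, added compounds 5 hr later, incubated 24 hr, and read luminescence with ONE-Glo reagent.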

[15] = biological target: Nuclear receptor subfamily 1 group I member 2 (Rattus norvegicus) (UniProt Q9R1A7); assay: Rat pregnane X receptor (rPXR) activation by small molecules, qHTS assay (AID 1346983); settings: rPXR luciferase reporter cells, One-Glo luminescence, 24 h; max activation: hits give high values; note: nearly all actives have a fitted effect of over 20% in size
Nuclear receptor subfamily 1 group I member 2 (Rattus norvegicus), sequence (Q9R1A7 whole entry, looked up): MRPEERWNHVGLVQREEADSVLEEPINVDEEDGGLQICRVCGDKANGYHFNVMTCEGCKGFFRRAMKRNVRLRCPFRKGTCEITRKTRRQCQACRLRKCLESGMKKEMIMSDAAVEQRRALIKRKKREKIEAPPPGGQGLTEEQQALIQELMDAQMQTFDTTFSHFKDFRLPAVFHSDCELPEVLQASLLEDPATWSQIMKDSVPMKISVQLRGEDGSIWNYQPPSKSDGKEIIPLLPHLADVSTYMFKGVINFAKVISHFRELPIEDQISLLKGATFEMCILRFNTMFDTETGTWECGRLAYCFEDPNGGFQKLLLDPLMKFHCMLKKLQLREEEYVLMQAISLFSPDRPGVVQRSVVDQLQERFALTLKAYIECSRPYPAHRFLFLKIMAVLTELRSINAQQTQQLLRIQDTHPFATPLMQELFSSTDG
Method in brief: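 Luminescent readout (One-Glo luciferase, 30 min room temperature) followed 24 hr compound treatment at 37 C of rPXR cells plated 2,000 per well and preincubated 5hr; qHTS format with compounds delivered in DMSO.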

[16] = biological target: Nuclear receptor subfamily 1 group I member 2 (Homo sapiens) (UniProt O75469); assay: CYP3A4 induction through human pregnane X receptor (PXR) by small molecules, qHTS assay (AID 1346984); note: nearly all actives have a fitted effect of over 40% in size
Method in brief: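 qHTS, concentration-response format: HepG2 DPX-2 line, PXR/CYP3A4-luc. Exposure 24 h, 37C. Substrate Luciferin-IPA 3uM final, 3 h. Detection One-Glo, 30 min RT.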

[17] = biological target: Nuclear receptor subfamily 1 group I member 2 (Homo sapiens) (UniProt O75469); assay: Human pregnane X receptor (PXR) activation by small molecules, qHTS assay (AID 1346985); note: nearly all actives have a fitted effect of over 40% in size
Method in brief: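 DPX-2 cells (HepG2 co-transfected with a PXR response element and a CYP3A4-promoter luciferase construct) were seeded at 2,000 per well, rested 5 hr at 37C, then exposed to DMSO-dissolved compounds for 24 hr. Activation was read as luciferase luminescence.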

[18] = biological target: Thyrotropin-releasing hormone receptor (Homo sapiens) (UniProt P34981); assay: qHTS assay to identify small molecule agonists of the thyrotropin-releasing hormone receptor (TRHR) signaling pathway (AID 1346891; calls by dose curve;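 note: HEK293 cells expressing TRHR with calcium dye readout; series mostly up to about 58 µM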)
Thyrotropin-releasing hormone receptor (Homo sapiens), sequence (P34981 whole entry, looked up): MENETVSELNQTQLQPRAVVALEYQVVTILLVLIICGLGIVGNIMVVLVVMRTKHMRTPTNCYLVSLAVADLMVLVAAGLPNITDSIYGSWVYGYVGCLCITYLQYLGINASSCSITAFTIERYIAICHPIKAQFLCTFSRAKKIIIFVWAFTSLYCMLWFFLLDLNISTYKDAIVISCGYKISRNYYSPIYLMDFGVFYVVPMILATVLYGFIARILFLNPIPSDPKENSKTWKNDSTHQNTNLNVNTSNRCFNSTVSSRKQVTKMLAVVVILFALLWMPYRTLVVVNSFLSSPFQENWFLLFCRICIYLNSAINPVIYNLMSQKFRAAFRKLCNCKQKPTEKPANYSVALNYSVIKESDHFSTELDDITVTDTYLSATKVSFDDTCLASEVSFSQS
Method in brief: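 Overnight-plated (18 h, 37 °C, 5% CO2) TRHR-Hek293 cells; 2 h calcium dye at 37 °C; compound in DMSO; 3-min kinetic fluorescence read.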

SMILES | outcome [1] | outcome [2] | outcome [3] | outcome [4] | Potency [5] | outcome [6] | outcome [7] | Potency [8] | Potency [9] | Potency [10] | Potency [11] | Potency [12] | Potency [13] | Potency [14] | max activation [15] [%] | outcome [16] | outcome [17] | Potency [18]
CC/C=C\CCCCCCCCCCOC(C)=O | inactive | inactive | inactive | inactive | inactive | inactive | inactive | inactive | inactive | inactive | inactive | inactive | inactive | – | – | – | – | –
CCN1CCN(C(=O)N[C@@H](C(=O)N[C@@H]2C(=O)N3C(C(=O)O)=C(CSc4nnnn4C)CS[C@H]23)c2ccc(O)cc2)C(=O)C1=O | inactive | inactive | inactive | inactive | inactive | inactive | inactive | – | inactive | inactive | inactive | inactive | – | inactive | -3.62 | inactive | inactive | –
CC(C)(C)OC=O | inactive | inactive | inactive | inactive | inactive | inactive | inactive | inactive | inactive | inactive | – | inactive | – | inactive | – | – | – | –
O=CN1CCCCC1 | inactive | inactive | inactive | inactive | inactive | inactive | inactive | inactive | inactive | inactive | inactive | inactive | inactive | inactive | – | – | – | –
CC(O)CCCCn1c(=O)c2c(ncn2C)n(C)c1=O (configuration not stated) | inactive | inactive | inactive | inactive | inactive | inactive | inactive | – | inactive | inactive | – | inactive | – | inactive | -1.02 | inactive | inactive | –
CCCCCCCCC1CO1 (configuration not stated) | inactive | inactive | inactive | inactive | inactive | inactive | inactive | – | inactive | inactive | inactive | inactive | inactive | 55.7 µM (active) | – | – | – | –
Cc1ccc(Br)cc1 | inactive | inactive | inactive | inactive | inactive | inactive | inactive | inactive | – | inactive | inactive | inactive | inactive | inactive | – | – | – | –
CC(C)C(C)C | inactive | inactive | inactive | inactive | inactive | inactive | inactive | inactive | inactive | inactive | inactive | inactive | – | inactive | – | – | – | –
CC/C=C/CCCCCCCCCCOC(C)=O | inactive | inactive | inactive | inactive | inactive | inactive | inactive | inactive | inactive | inactive | – | inactive | inactive | inactive | – | – | – | –
CC(C)OC(=O)C(C(=O)OC(C)C)=C1SC=CS1 | inactive | inactive | – | inactive | inactive | inactive | inactive | inactive | 34.7 µM (active) | – | 13.8 µM (active) | inactive | inactive | 26.6 µM (active) | 6.37 | inactive | inactive | inactive
N#Cc1cc(NC(=O)C(=O)O)c(Cl)c(NC(=O)C(=O)O)c1 | inactive | inactive | inactive | inactive | inactive | inactive | inactive | inactive | inactive | inactive | – | inactive | inactive | inactive | – | – | – | –
CC(C)OCCO | inactive | inactive | inactive | inactive | inactive | inactive | inactive | inactive | inactive | inactive | inactive | inactive | inactive | inactive | – | – | – | –
CC1=C(O)C(=O)CO1 | inactive | inactive | inactive | inactive | inactive | inactive | inactive | – | – | – | inactive | inactive | – | inactive | – | – | – | –
Nc1ccc(C(=O)NCC(=O)O)cc1 | inactive | inactive | inactive | inactive | inactive | inactive | inactive | – | inactive | inactive | – | inactive | inactive | inactive | -2.15 | inactive | inactive | –
CCOC(=O)c1ccc(N(C)C)cc1 | inactive | inactive | inactive | inactive | inactive | inactive | inactive | inactive | 22.4 µM (active) | 31.7 µM (active) | – | inactive | inactive | 54.5 µM (active) | – | – | – | –
CCCCN(CCCC)CCCCCCN(CCCC)CCCC | inactive | inactive | – | inactive | inactive | inactive | inactive | 5.03 µM (active) | inactive | – | – | inactive | inactive | inactive | – | – | – | inactive
CCc1ccc(CC)cc1 | inactive | inactive | – | inactive | inactive | – | inactive | inactive | inactive | inactive | inactive | inactive | inactive | inactive | – | – | – | inactive
CN1C(CCl)Nc2cc(Cl)c(S(N)(=O)=O)cc2S1(=O)=O (configuration not stated) | inactive | inactive | inactive | inactive | inactive | inactive | inactive | inactive | inactive | inactive | inactive | inactive | – | inactive | -9.91 | inactive | inactive | –
